± gives the standard deviation of the averaged measurements.

For test [1], the system named is DLD1. Briefly: cell viability (CellTiter-Glo) relative to plate median (fraction of plate median); higher = more viable cells. Conditions: 5 µM; treatment time 24 h; reporter: 7TFP. The method, boiled down:
(§1)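 Stable lentiviral TCF/Wnt firefly luciferase reporters (7TFP or TCF4/Wnt) were present in the colorectal cancer cell lines used. These cells received library compounds at a final 5 µM for 24 h, and parallel plates were read for firefly luciferase or CellTiterGlo luminescence. Each well was normalised to the plate median, and the value reported is the mean of two independent replicates.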
(In ATP-based viability assays light output follows the ATP content of the culture.)

The test system of a further test is HCT116. The test is described as above. Conditions: 5 µM; treatment time 24 h; reporter: TCF4/Wnt. The method, boiled down:
as §1

Test [2] has as its system SW480. The description is as above. Conditions: 5 µM; treatment time 24 h; reporter: 7TFP. The method, boiled down: as §1
Test [3] concerns DLD1. In words: TCF/Wnt firefly luciferase reporter signal relative to plate median (fraction of plate median); higher = higher Wnt reporter signal. Conditions: 5 µM; treatment time 24 h; reporter: 7TFP. The method, boiled down: as §1
On the technique in general: Reporter assays use an easily measured gene product as a stand-in for the process of interest.

Test [4] deals with SW480. The description is as above. Conditions: 5 µM; treatment time 24 h; reporter: 7TFP. The method, boiled down: as §1

For `CC(=O)OC1CCC2(C)C(=CCC3C2CCC2(C)C(C(C)CCCC(C)C)CCC32)C1` (stereo not given), the cell viability came to 1.04 ± 0.021 with DLD1 [1], 1.05 ± 0.12 in the test with HCT116 and 0.964 ± 0.051 in the test on SW480 [2]. Besides, the figures for the “TCF/Wnt firefly luciferase reporter signal” value with DLD1 [3] and in the test on SW480 [4] were 1.11 ± 0.19 and 1.11 ± 0.15, respectively.
As for `C=C(C)[C@@H]1C[C@H]2O[C@](O)(C/C(C)=C\C(=O)/C=C(/C)C[C@@H]3OC(=O)[C@]24O[C@@H]34)[C@H]1O` [bipinnatolide F], the cell viability in the test on DLD1 [1] worked out at 1.02 ± 0.028; in the test with HCT116, 0.943 ± 0.018; with SW480 [2], 0.94 ± 0.074. Further, the results for the “TCF/Wnt firefly luciferase reporter signal” value with DLD1 [3] and with SW480 [4] were 1.01 ± 0.059 and 0.994 ± 0.023, respectively.
Take `Cc1ccc2c(Cl)cc(Cl)c(O)c2n1`: the results for the cell viability in the test with DLD1 [1], with HCT116 and in the test with SW480 [2] were 1.01 ± 0.021, 1.01 ± 0.15 and 1.07, respectively. Besides, the “TCF/Wnt firefly luciferase reporter signal” value in the test on DLD1 [3] is 1.06 ± 0.22; in the test on SW480 [4], 1.04 ± 0.067.
For `Nc1ccn([C@@H]2O[C@H](CO)[C@@H](O)[C@H]2O)c(=O)n1` the same measures were 0.977 ± 0.033, 1.06 ± 0.057, 1.06 ± 0.028, 1.16 ± 0.064 and 1.05 ± 0.057.
For `CC[C@H](C)C(=O)O[C@H]1C[C@@H](C)C=C2C=C[C@H](C)[C@H](CC[C@@H]3C[C@@H](O)CC(=O)O3)[C@H]21` the same measures were 1.02 ± 0.086, 1.06 ± 0.028, 1.035 ± 0.0071, 1.02 ± 0.079 and 1.07 ± 0.021.
For `O=C(O)c1ccccc1Nc1ccccc1` the same measures were 1.08 ± 0.15, 1.03 ± 0.14, 1.04 ± 0.057, 1.09 ± 0.099 and 0.911 ± 0.17.
On to `CC(C)CCCCCCCCC1CC(=O)NC(CCC(=O)O)C(=O)NC(CC(C)C)C(=O)NC(CC(C)C)C(=O)NC(C(C)C)C(=O)NC(CC(=O)O)C(=O)NC(CC(C)C)C(=O)NC(CC(C)C)C(=O)O1` (stereo not given) [Surfactin B1], for which the cell viability is 0.959 ± 0.072 with DLD1 [1], 0.925 ± 0.018 with HCT116 and 0.962 ± 0.038 with SW480 [2]. The “TCF/Wnt firefly luciferase reporter signal” value is 0.92 ± 0.21 in the test on DLD1 [3] and 1.01 ± 0.015 with SW480 [4].
For `O=C(O)P(=O)(O)O` the same measures were 1.06 ± 0.028, 0.965 ± 0.05, 1 ± 0.011, 0.834 ± 0.0092 and 0.944 ± 0.031.
For `CCCCCCNC(=O)n1cc(F)c(=O)[nH]c1=O` the same measures were 1.06 ± 0.042, 0.925 ± 0.13, 1.04 ± 0.014, 0.971 ± 0.13 and 1.08 ± 0.078.
Turning to `CCCCC(CC)CN=C(N)N=C(N)NCCCCCCNC(N)=NC(N)=NCC(CC)CCCC` (stereo not given), the values for the cell viability in the test with DLD1 [1], with HCT116 and in the test on SW480 [2] were 0.971 ± 0.0057, 0.924 ± 0.045 and 1.02 ± 0.014, respectively. The results for the “TCF/Wnt firefly luciferase reporter signal” value in the test with DLD1 [3] and in the test on SW480 [4] were 1.14 ± 0.028 and 1.1 ± 0.085, respectively.
Regarding `CC(=O)O[C@H](CC(=O)[O-])C[N+](C)(C)C`, the results for the cell viability with DLD1 [1], in the test on HCT116 and in the test with SW480 [2] were 1.06 ± 0.05, 0.958 ± 0.044 and 0.956 ± 0.043, respectively. Further, the entries for the “TCF/Wnt firefly luciferase reporter signal” value in the test with DLD1 [3] and in the test with SW480 [4] were 0.94 ± 0.073 and 0.996 ± 0.0057, respectively.
For the molecule `O=C(O)c1cccc(O)c1O`, the cell viability was determined as 1.01 ± 0.047 in the test on DLD1 [1], 1.14 ± 0.035 in the test on HCT116 and 1.02 ± 0.068 in the test on SW480 [2]. The “TCF/Wnt firefly luciferase reporter signal” value in the test on DLD1 [3] came out at 0.954 ± 0.034; in the test on SW480 [4] it was 0.947 ± 0.0085.
For `CN(C)CCCN1c2ccccc2Sc2ccc(C(F)(F)F)cc21` the same measures were 1.07 ± 0.17, 0.993 ± 0.081, 1.04 ± 0.028, 0.957 ± 0.034 and 0.959 ± 0.17.
For the molecule `COc1ccc(CCN(C)CCCC(C#N)(c2ccc(OC)c(OC)c2)C(C)C)cc1OC` (stereo not given), the values for the cell viability with DLD1 [1], with HCT116 and in the test with SW480 [2] were 1.04 ± 0.12, 0.971 ± 0.07 and 1.02 ± 0.014, respectively. For the same molecule, the “TCF/Wnt firefly luciferase reporter signal” value in the test with DLD1 [3] came to 1.01 ± 0.12; in the test with SW480 [4], 1.03 ± 0.11.
